Results filed as inconclusive are left out. Values without a mark were called inactive. The call rests on the fitted dose curve; in most records, active means well fitted activation curve with a large enough effect; inconclusive means small, poorly fitted or top-dose-only effect; inactive means no such curve, though single readings can be large or run the other way.
Molecular target: D(1A) dopamine receptor (Homo sapiens) (UniProt P21728)
Assay: HTS Assay for Allosteric Agonists of the Human D1 Dopamine Receptor: Primary Screen for Potentiators (AID 488982); further: 0% is about no effect
Details: HEK293 T-REx D1 inducible cells, calcium flux, kinetic fluorescence; series mostly up to 8.37 µM; activity, positive = potentiation: at the top concentration
Method in brief: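 Tetracycline-induced HEK293 T-REx cells force-coupled to calcium signalling were incubated overnight at 30 C and dye-loaded at room temperature. Calcium flux over 180 s after compound addition flagged agonists; a further 180 s read after EC20 dopamine flagged potentiators.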

Sequence of D(1A) dopamine receptor (Homo sapiens) (P21728 whole entry, looked up): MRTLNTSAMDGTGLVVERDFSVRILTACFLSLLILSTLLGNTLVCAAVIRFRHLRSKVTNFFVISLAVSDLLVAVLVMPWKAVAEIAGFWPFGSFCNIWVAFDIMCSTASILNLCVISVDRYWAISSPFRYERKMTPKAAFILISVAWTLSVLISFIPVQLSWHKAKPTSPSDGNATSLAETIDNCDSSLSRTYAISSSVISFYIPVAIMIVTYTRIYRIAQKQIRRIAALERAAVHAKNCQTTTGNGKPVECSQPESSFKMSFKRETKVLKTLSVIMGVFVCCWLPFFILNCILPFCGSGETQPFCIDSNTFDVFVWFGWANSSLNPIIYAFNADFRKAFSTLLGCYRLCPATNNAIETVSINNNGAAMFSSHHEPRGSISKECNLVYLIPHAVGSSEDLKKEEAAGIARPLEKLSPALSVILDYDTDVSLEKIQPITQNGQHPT

First: N[C@@H](CCCC(=O)O)C(=O)O
Second: CSC(N)=NCCC[C@H](N)C(=O)O
The “activity, positive = potentiation” value of the first is lower: -5.07% for the first, 5.6% for the second.

Going from `NCCCCN=C(N)N` to `NCCS(=O)O`, the “activity, positive = potentiation” value falls from 19.3% to 0.908%.

First: C#CCn1c(=O)c2c(ncn2C)n(C)c1=O
Second: CC(C)Cn1c(=O)n(C)c(=O)c2[nH]cnc21
The “activity, positive = potentiation” value of the first is higher: -0.285% for the first, -10.9% for the second.

Going from `O=C(O)Cc1c[nH]c2ccc(O)cc12` to `N[C@@H](Cc1c[nH]c2ccccc12)C(=O)O`, the “activity, positive = potentiation” value falls from 21.9% to 1.82%.

First: COc1cc(N)c(Cl)cc1C(=O)OCCN1CCCCC1
Second: COc1ccccc1N1CCN(CCCCNC(=O)c2ccc3ccccc3c2)CC1
The “activity, positive = potentiation” value of the first is higher: -0.315% for the first, -98.1% for the second.

Going from `c1ccc(C2CN3CCSC3=N2)cc1` (stereo not drawn) to `N=C(N)c1ccccc1`, the “activity, positive = potentiation” value rises from 10.9% to 16.4%.

First: Oc1ccc(Cn2cc[nH]c2=S)cc1
Second: CC(C)NC[C@H](O)COc1ccc(CC(N)=O)cc1
The “activity, positive = potentiation” value of the first is higher: 18.8% for the first, -7.13% for the second.

First: COc1ccc(-c2ccc(N)[n+](CCCC(=O)O)n2)cc1
Second: Cn1cc(C(F)(F)F)nc1-c1ccc(OCC(O)CNCCOc2ccc(O)c(C(N)=O)c2)cc1 (stereo not drawn)
The “activity, positive = potentiation” value of the first is higher: 23.5% for the first, 20.7% for the second.

Compared with `Cn1c(=O)c2c(nc(/C=C/c3cccc(Cl)c3)n2C)n(C)c1=O`, `CCCn1c(=O)c2[nH]c(-c3ccc(S(=O)(=O)O)cc3)nc2n(CCC)c1=O` is lower in “activity, positive = potentiation” value: 20.1% for the first, 2.05% for the second.

Going from `Cn1cc(C(=O)OCC2CCN(CCNS(C)(=O)=O)CC2)c2ccccc21` to `CCC(=O)N1CCN(C(=O)c2ccccc2)CC1`, the “activity, positive = potentiation” value falls from 10.3% to -30.7%.

First: NC/C=C\C(=O)O
Second: O=C(O)/C=C/c1ccc(O)c(O)c1
The “activity, positive = potentiation” value of the first is lower: -15.7% for the first, 11.2% for the second.

Going from `Nc1ccc(-c2nc3ccc(-c4nc5ccc(N)cc5[nH]4)cc3[nH]2)cc1` to `CCCCCCCCCC[Si](C)(C)CCC(=O)NC(Cc1ccc(C)cc1)c1ccccc1` (stereo not drawn), the “activity, positive = potentiation” value rises from -3.33% to 9.62%.

Going from `NC(=O)c1cc[n+](CC2=C(C(=O)O)N3C(=O)[C@@H](NC(=O)[C@@H](c4ccccc4)S(=O)(=O)[O-])[C@H]3SC2)cc1` to `NC(=O)CNCCC(c1ccccc1)c1ccccc1`, the “activity, positive = potentiation” value falls from 25.9% to 2.81%.

First: CN[C@H](CC(=O)O)C(=O)O
Second: O=C(O)CCC(=O)N1CCCC1C(=O)O (stereo not drawn)
The “activity, positive = potentiation” value of the first is higher: 31.5% for the first, 18.7% for the second.

Going from `Cc1cccc(C)c1OCC(N)C(C)C` (stereo not drawn) to `CC[N+](CC)(CC)CC(=O)Nc1c(C)cccc1C`, the “activity, positive = potentiation” value falls from 3.89% to 3.03%.

Going from `Cn1ccnc1` to `Nc1ncnc2c1ncn2C1CCCO1` (stereo not drawn), the “activity, positive = potentiation” value rises from -22.9% to -5.93%.

Going from `C#CC(N)CCC(=O)O` (stereo not drawn) to `O=C(O)C1CCNCC1`, the “activity, positive = potentiation” value rises from 20.3% to 29.5%.

First: CCSC(=N)N
Second: CCN1C(=O)C=CC1=O
The “activity, positive = potentiation” value of the first is higher: 27.1% for the first, 11.6% for the second.

First: O=C(O)[C@H]1NCCC[C@H]1C(=O)O
Second: Cc1nc(N=Nc2ccc(C(=O)O)cc2)c(COP(=O)(O)O)c(C=O)c1O
The “activity, positive = potentiation” value of the first is higher: 20.9% for the first, -12.9% for the second.

From PubChem BioAssay (NCATS)
